This is a sample that favours compounds with a hit; in the whole collection about 2.1% have one here.
ADAM10 inh – inhibitors of human ADAM10; O14672; recombinant ADAM10, EDANS/DABCYL FRET peptide cleavage, 3 h; inhibition, % at 7 µM; hit rate 0.62% among 370,000;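 active = inhibition above a per-campaign cutoff equal to the mean of compounds falling between control-based bounds plus 3 SD, cut at about 20% in these data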
PLCb3 inh – PLC-beta3 (human) inhibition, primary screen; Q01970; Purified PLC-beta3, fluorogenic substrate, fluorescence; inhibition, % at 12.2 µM; hit rate 0.18% among 370,000; AID 720704; in the data active = inhibition above about 11%
PLC-gamma1 inh – PLC-gamma1 (human) inhibition, primary screen; P19174; purified PLC-gamma1, fluorogenic substrate, fluorescence; inhibition, % at 12.2 µM; hit rate 0.84% among 370,000; AID 720700; in the data active = inhibition above about 9.5%
Rce1 inhib – inhibitors of yeast Ras-converting enzyme; yeast membranes, quenched prenylated peptide cleavage fluorescence; calls only; hit rate 0.27% among 290,000;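 active = fall in fluorescence gain of 50% or more versus controls, with final raw signal at or below 3038400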
ADAM17 inh – ADAM17 inhibition, QFRET primary screen; inhibition, % at 6.95 µM; hit rate 0.83% among 370,000; AID 720648; recombinant ADAM17, EDANS/DABCYL FRET peptide cleavage; P78536;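 active = inhibition above the mean of compounds lying between control limits plus 3 SD, set per campaign, cut at about 8.5% in these data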
A number is an active result; i = inactive; nt = no result shown; + = active, no number.

SMILES	ADAM10 inh	PLCb3 inh	PLC-gamma1 inh	Rce1 inhib	ADAM17 inh
CCOc1cccc(-c2c(C(=O)N/N=C/c3cccs3)nnn2-c2nonc2N)c1	i	i	i	+	i
C[C@H](NC(=O)c1nc[nH]c1C(=O)N1CCc2ccccc2C1)C(=O)OC(C)(C)C	i	i	i	i	i
CCCCCn1c(=O)c(-c2nc3ccccc3[nH]2)c(O)c2ccccc21	i	i	i	+	i
CCOC(=O)[C@@]12CN(C(=O)OC(C)(C)C)CC=C1N(Cc1ccc(OC)cc1)C(=O)[C@H]2CC(=O)NCCCOC	i	i	i	nt	i
COC(=O)[C@]12C[C@H](CC(=O)N3CCN(C(=O)C4CC4)CC3)C(=O)N(Cc3cccc4ccccc34)C1=C[C@H](C(C)C)O[C@@H]2C1CC1	i	i	i	nt	i
CC1=C(C(=O)OCc2ccccc2)C(c2ccc(-c3ccccc3)cc2)NC(=O)N1CCCC(=O)O (configuration not stated)	i	i	i	+	i
O=C(/C=C/c1ccc(Cl)cc1Cl)NCCSCc1ccccc1	i	i	i	i	i
C[C@@H]1CCN(C2CC2)S(=O)(=O)c2ccc(N3CCC[C@@H]3CO)cc2O1	i	i	i	nt	i
CCCCc1cc(=O)oc2cc(OCC(=O)N3CCOCC3)ccc12	i	i	i	+	i
O=C(Nc1cc(Cl)cc(Cl)c1)N1CCCC1	i	i	i	i	i
Cc1ccc(C)c(OCc2cc(C(=O)N(C)Cc3ccccn3)no2)c1	i	i	i	i	i
O=C(Nc1cccc(-c2cn3ccccc3n2)c1)C1CC1	i	i	i	+	i
CCN1CCN(C(=O)C2CCN(S(=O)(=O)N3CCC4(CC3)OCCO4)CC2)CC1	i	i	i	i	i
CCN(CC)CC(=O)Nc1c2c(nc3ccccc13)N(C)CC2	i	i	i	i	i
Cc1ccc(Nc2nc(N)nc(CN3CCN(c4ccccc4)CC3)n2)cc1Cl	i	i	i	i	i
CC1(C)SC2C(C(=O)O)N=C(Cc3ccccc3)N2C1C(=O)O (configuration not stated)	i	i	i	nt	i
CN(C)CCCN(C(=O)c1cc(-c2cccs2)nc2ccccc12)c1nc2ccc(F)cc2s1	i	i	i	+	i
Cc1ccc(C(=O)c2c3ccc(C(F)(F)F)cc3[n+]([O-])n2CCCC(N)=O)cc1	i	i	i	+	i
C[C@@H]1CN([C@H](C)CO)C(=O)c2cc(Br)cnc2O[C@H]1CN(C)C(=O)c1ccccc1	i	i	11	nt	i
Cc1nc(SC(C(=O)c2ccccc2)c2ccccc2)nc2ccccc12 (configuration not stated)	i	i	i	+	i
O=C(Nc1sc2c(c1C(=O)c1ccc(Cl)cc1)CCCC2)c1cccnc1	i	i	i	+	i
CC(OC(=O)c1ccc2c(=O)n3c(nc2c1)CCC3)C(=O)NC1CCCCC1C (configuration not stated)	i	i	i	+	i
COc1ccccc1-c1cc(C(F)(F)F)nc(S(=O)(=O)CCCC(=O)NCc2ccc(F)cc2)n1	i	i	i	+	i
Cc1ccc2c(c1)N(C(=O)CSc1nncn1C)C(C)(C)c1ssc(=S)c1-2	i	i	i	i	8.8
O=C1NC(=O)C2(CCCC2c2ccccc2)N1 (configuration not stated)	i	i	i	nt	i
SMILES	ADAM10 inh	PLCb3 inh	PLC-gamma1 inh	Rce1 inhib	ADAM17 inh
O=S(=O)(NCc1ccccc1Cl)c1cccs1	i	i	i	i	i
O=C1C(=Cc2ccco2)CCC1=Cc1ccco1	i	i	11.1	nt	i
O=C(NCCc1c[nH]c2ccccc12)OCc1cn(Cc2cccc(C(F)(F)F)c2)nn1	i	i	i	nt	i
O=C(O)c1ccc(-c2ccc(O)c(F)c2)cc1	i	i	i	+	i
O=C(O)c1cccc(S(=O)(=O)Nc2ccc(O)c(Sc3nc4ccccc4s3)c2)c1	i	i	i	i	i
COc1ccc(/C=N/NC(=O)c2ccncc2)cc1OC	i	i	i	i	i
O=C1CC(N2CCN(Cc3ccccc3)CC2)C(=O)N1c1ccc2c(c1)OCCO2 (configuration not stated)	i	i	i	i	i
COC(=O)Cc1nnn2c1[C@@H](C)[C@@H](c1ccccc1Br)O[C@@H](C)C2	i	i	i	nt	i
c1coc(-c2ccnc3ncnn23)c1	i	i	i	+	i

Screening data as filed in PubChem.
